Paper PMC7819943, “Rice protein-binding microarrays: a tool to detect cis-acting elements near promoter regions in rice”
Over roughly 35,000 sequences, “fluorescence intensity (a.u.)” has its median near 10,000; the highest 2% begin near 52,000. For the sample, the highest values were picked, then their nearest neighbours and some sequences at random.

Target: T1, OsWOX13 (Oryza sativa, UniProt Q5QMM3 1-267)
T1 sequence: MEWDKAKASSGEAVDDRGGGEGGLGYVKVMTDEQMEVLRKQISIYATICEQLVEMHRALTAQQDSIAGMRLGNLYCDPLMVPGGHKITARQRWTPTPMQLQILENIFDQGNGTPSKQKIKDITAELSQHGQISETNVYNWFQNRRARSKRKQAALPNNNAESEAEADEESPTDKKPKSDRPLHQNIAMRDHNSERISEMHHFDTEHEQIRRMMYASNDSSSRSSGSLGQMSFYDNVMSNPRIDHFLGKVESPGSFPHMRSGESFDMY
Experiment: protein-binding microarray (RPBM); PBS, 2% BSA, 51.3 ng/ul salmon testes DNA, 50 uM zinc acetate, 200 nM TF, 25 C, 1 h; high values mean tight binding
Conditions: protein: recombinant; tags: N-terminal polyhistidine and DsRed monomer fusion (pET32a); label: CyDye5-dUTP incorporated in the synthesized complementary strand; 3' TTTTT single-stranded linker to array surface; dsDNA, one strand shown
How it was run: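 Transcription factors, each fused N-terminally to a polyhistidine tag and DsRed, were expressed in E. coli BL21-CodonPlus and purified on Ni–NTA. A custom Agilent array was made double-stranded by primer extension with Cy5-dUTP and blocked with 2% BSA. It was incubated with 200 nM protein in PBS, 2% BSA, salmon testes DNA and 50 µM zinc acetate at 25 °C for 1 h, then washed. The binding signal is per-feature fluorescence intensity (arbitrary units) read on an Axon 4000B scanner.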

Question: With “CTACTATCAATCGACCAATTCCAATCTCATCGTTACAGGACGGAGTCACCTAGTGCAG” as the sequence, how does the binding signal read?
Answer: The binding signal was 4190 fluorescence intensity (a.u.).

Question: Which binding signal does the source give for “ACATGTTTTATCAATTAGTAGTATGGGCATATTACTAGTGCGGAGTCACCTAGTGCAG” here?
Answer: The binding signal was 17800 fluorescence intensity (a.u.).

Question: Which binding signal does the source give for “AGGAGGCGGGGCGGGGCGGCGGCGGCGGCGGCGGCGCCCGCGGAGTCACCTAGTGCAG” here?
Answer: Its binding signal is 5340 fluorescence intensity (a.u.).

Question: For “TCTCTTCCTTGCTGTGGTGGCGGCGGGCGGGAGGGCGGCGCGGAGTCACCTAGTGCAG”, which binding signal is on record?
Answer: Its binding signal is 12700 fluorescence intensity (a.u.).

Question: How did the binding signal turn out when “TGCCCTTACCTGTGGTTTCTCCCGCGGCGGCGGGGTGGAGCGGAGTCACCTAGTGCAG” was run?
Answer: Its binding signal is 65500 fluorescence intensity (a.u.).

Question: Which binding signal does the source give for “TCTGACCTGTATACTAATTTATGACCATATACTTAATCAACGGAGTCACCTAGTGCAG” here?
Answer: The binding signal was 5380 fluorescence intensity (a.u.).

Question: How did the binding signal turn out when “AAAACCATCATCAATCAGCCGATCCTGATGTTGTCCCTGCCGGAGTCACCTAGTGCAG” was run?
Answer: Its binding signal is 25100 fluorescence intensity (a.u.).

Question: How did the binding signal turn out when “AAGAGATTGGAATCGGGCGTACCGGAGAACTTTGGAGATGCGGAGTCACCTAGTGCAG” was run?
Answer: Its binding signal is 12100 fluorescence intensity (a.u.).

Question: For “TCGTTGTAATAATTTGATTTCTTTTGCAGACGGTCTTTATCGGAGTCACCTAGTGCAG”, which binding signal is on record?
Answer: The binding signal was 5300 fluorescence intensity (a.u.).

Question: How did the binding signal turn out when “GGAAGAATTGATTGATTAAAGATATATATCGAATATCTGCCGGAGTCACCTAGTGCAG” was run?
Answer: The binding signal was 40400 fluorescence intensity (a.u.).

Question: Which binding signal does the source give for “AATTGATTATTCCTAACAACATTCCGCGGATTAATTTTCTCGGAGTCACCTAGTGCAG” here?
Answer: The binding signal was 15500 fluorescence intensity (a.u.).

Question: With “AGATAATTGTGAAATAATTATATTGCGATTTGATAAAGTACGGAGTCACCTAGTGCAG” as the sequence, how does the binding signal read?
Answer: The binding signal was 14700 fluorescence intensity (a.u.).

Question: Which binding signal does the source give for “TATGATTGATATCCACGAATTGAAGAAGAAGTTGCATTGCCGGAGTCACCTAGTGCAG” here?
Answer: Its binding signal is 55300 fluorescence intensity (a.u.).

Question: For “GTCTAATTGTGATTTTATATTTTAATTAATTATATATTGTCGGAGTCACCTAGTGCAG”, which binding signal is on record?
Answer: The binding signal was 34800 fluorescence intensity (a.u.).

Question: With “GGATAATGATTTGACATTGATTGCGGTCTCGTTATTTTCTCGGAGTCACCTAGTGCAG” as the sequence, how does the binding signal read?
Answer: The binding signal was 59500 fluorescence intensity (a.u.).

Question: For “ACATATCTTAAGATTGATGAAGTCACCACGAACGCCTCGCCGGAGTCACCTAGTGCAG”, which binding signal is on record?
Answer: Its binding signal is 11700 fluorescence intensity (a.u.).

Question: “TTGATTAATTTATTTATAGTTTTGTGAAAGTTTGCGCCGTCGGAGTCACCTAGTGCAG” was tested. Which binding signal did it give?
Answer: The binding signal was 57900 fluorescence intensity (a.u.).

Question: “ATGAAAGGAGTTGATTTGCACCGGTTTTCAAAGATGAAAACGGAGTCACCTAGTGCAG” was tested. Which binding signal did it give?
Answer: Its binding signal is 3470 fluorescence intensity (a.u.).

Question: “CTCAAAAGTTTGGGTTGATCGATCATTTGCCTACCGAAACCGGAGTCACCTAGTGCAG” was tested. Which binding signal did it give?
Answer: The binding signal was 65500 fluorescence intensity (a.u.).

Question: For “GGTTTAAATTTTAAAAGTTTGATCAAATATTATCCTAAACCGGAGTCACCTAGTGCAG”, which binding signal is on record?
Answer: Its binding signal is 4900 fluorescence intensity (a.u.).

Question: With “TGGAAGAAATTGATGTAATGCTCTGGCCTTTTCATGGATACGGAGTCACCTAGTGCAG” as the sequence, how does the binding signal read?
Answer: Its binding signal is 8100 fluorescence intensity (a.u.).

Question: With “GCTAATTAAATTAATAATTCATCTTAGGAATCACAGCGTCCGGAGTCACCTAGTGCAG” as the sequence, how does the binding signal read?
Answer: The binding signal was 39000 fluorescence intensity (a.u.).

Question: Which binding signal does the source give for “CGCTTAATGACTTCACTTTGTCCTCGGATGATTTGCGTCCCGGAGTCACCTAGTGCAG” here?
Answer: Its binding signal is 11700 fluorescence intensity (a.u.).

Question: Which binding signal does the source give for “CCCAGTCAATCTCCCCATCTCCTCGGCCTCGGCAATAGTACGGAGTCACCTAGTGCAG” here?
Answer: The binding signal was 7200 fluorescence intensity (a.u.).

Question: How did the binding signal turn out when “GATAGATAGATAGATAGATAGATAGATAGATACTAGTACACGGAGTCACCTAGTGCAG” was run?
Answer: The binding signal was 37000 fluorescence intensity (a.u.).

Question: Which binding signal does the source give for “GCTTAATTAGCCGCTTCAGTTGCACAGTAACTGAGGAACCCGGAGTCACCTAGTGCAG” here?
Answer: Its binding signal is 32700 fluorescence intensity (a.u.).

Question: For “TGTAATAATAATTTAATCGATCTTTCAAGGGGCATTCTCGCGGAGTCACCTAGTGCAG”, which binding signal is on record?
Answer: Its binding signal is 8040 fluorescence intensity (a.u.).

Question: Which binding signal does the source give for “TTTAGATTGCTAAACACACATGTATATATAAGTTTTATTTCGGAGTCACCTAGTGCAG” here?
Answer: The binding signal was 5900 fluorescence intensity (a.u.).

Question: How did the binding signal turn out when “TCGATTGACTGCATCTTTTCCTGAAAGTGAACATGCAGTGCGGAGTCACCTAGTGCAG” was run?
Answer: The binding signal was 32500 fluorescence intensity (a.u.).

Question: For “TGTAATCTATCAAGAATCCATTACTGAGACACAAATGCATCGGAGTCACCTAGTGCAG”, which binding signal is on record?
Answer: Its binding signal is 4280 fluorescence intensity (a.u.).

Question: Which binding signal does the source give for “TCCTAATTAATGTTAGAAATTTTCCTAATTAATGCTAGAACGGAGTCACCTAGTGCAG” here?
Answer: Its binding signal is 28600 fluorescence intensity (a.u.).

Question: Which binding signal does the source give for “ACTAGTATTAAATTGACTATAAATGATTTGGAGTTAGTAGCGGAGTCACCTAGTGCAG” here?
Answer: Its binding signal is 26300 fluorescence intensity (a.u.).

Question: Which binding signal does the source give for “TTAAATTGACTATAGTTGATTTGTAGCCTACAATTGGCAGCGGAGTCACCTAGTGCAG” here?
Answer: The binding signal was 64600 fluorescence intensity (a.u.).

Question: “GAGTTGATTTGCGTTGTCTCTCCGTCTCTTTCTTATTAATCGGAGTCACCTAGTGCAG” was tested. Which binding signal did it give?
Answer: The binding signal was 20800 fluorescence intensity (a.u.).

Question: “TATAATTGATCTTTGTAGTTATTTTGTTGCATACATAAGACGGAGTCACCTAGTGCAG” was tested. Which binding signal did it give?
Answer: The binding signal was 29100 fluorescence intensity (a.u.).

Question: For “TGGTTATTATATTGATTATAGATAATTTGAAGTTAGTAGTCGGAGTCACCTAGTGCAG”, which binding signal is on record?
Answer: The binding signal was 31500 fluorescence intensity (a.u.).

Question: With “CGTTGATTATTGCGATCGAAACCGTCTCATATAATTTTGCCGGAGTCACCTAGTGCAG” as the sequence, how does the binding signal read?
Answer: Its binding signal is 52500 fluorescence intensity (a.u.).

Question: How did the binding signal turn out when “ACATATATAAGTTGATTGATTTGTTATTATAGACGACGAGCGGAGTCACCTAGTGCAG” was run?
Answer: The binding signal was 55400 fluorescence intensity (a.u.).

Question: With “ACTAAAATTTGATAAAATTTATTTTGCCTATAATATAAACCGGAGTCACCTAGTGCAG” as the sequence, how does the binding signal read?
Answer: The binding signal was 6120 fluorescence intensity (a.u.).

Question: For “AAGTTATATATATTGATGATTTATACAACTTTGTTGGTGACGGAGTCACCTAGTGCAG”, which binding signal is on record?
Answer: Its binding signal is 3620 fluorescence intensity (a.u.).

Question: With “CTATTGATTATGATAATTTGAAGTTATATAGCTTGATTTGCGGAGTCACCTAGTGCAG” as the sequence, how does the binding signal read?
Answer: Its binding signal is 57700 fluorescence intensity (a.u.).

Question: With “TAGTTATATTTGATTATCTTGCGAACCTATATATAATATGCGGAGTCACCTAGTGCAG” as the sequence, how does the binding signal read?
Answer: Its binding signal is 5250 fluorescence intensity (a.u.).

Question: For “TGTAACTATTATATAAATTGGCTATTAAGTTTGACTATAGCGGAGTCACCTAGTGCAG”, which binding signal is on record?
Answer: Its binding signal is 17800 fluorescence intensity (a.u.).
